# The supplement of paper PMC10933113
# Counter-ions that a name gives are not always drawn. ± gives the uncertainty stated by the source.
# Test system: THP-1
# Assay: CD54 surface expression induction over DMSO control (% over DMSO); higher = stronger dendritic cell activation
# Conditions: exposure time: 24 h
# Method: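 hCLAT-like CD54 and CD86 surface expression on THP1 cells after 24 h exposure at a single concentration (highest non-cytotoxic concentration, or 100-200 µM if not cytotoxic). Flow cytometry (iQue) was run on 5,000 live cells.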
row,SMILES,CD54 surface expression induction
1,"COc1cc(C(C)(C)C)c(O)c(C(C)(C)C)c1 [2,6-Di-tert-butyl-4-methoxyphenol] (200 µM)",14.5 ± 0.32
2,O=C(O)Cc1cc(I)c(Oc2cc(I)c(O)c(I)c2)c(I)c1 [Tetrac] (100 µM),8.45 ± 9.3
3,"CC(C)=CCC/C(C)=C\CO [(2Z)-3,7-Dimethylocta-2,6-dien-1-ol] (200 µM)",-9.15 ± 2.5
4,COC(=O)Nc1nc2cc([S+]([O-])c3ccccc3)ccc2[nH]1 (stereo not given) [Oxfendazole] (100 µM),17.4 ± 3.6
5,CC(C)(C)c1cc(O)ccc1O [tert-Butylhydroquinone] (100 µM),48.9 ± 12
6,O=C(Nc1ncc([N+](=O)[O-])s1)c1cccs1 [Tenonitrozole] (10 µM),-7 ± 4.7
7,"c1ccc(-c2ccccn2)nc1 [2,2'-Dipyridyl] (200 µM)",-9.09 ± 20
8,O=C(O)CCCCCCCCC(=O)O [Decanedioic acid] (200 µM),-0.56 ± 5.1
9,CCCCCCCCCCCCCC[N+](C)(C)C [Tetradonium bromide] (10 µM),17.7 ± 3.4
10,"Cc1c2ccccc2c(C)c2c1ccc1ccccc12 [7,12-Dimethylbenzanthracene] (10 µM)",-22 ± 12
11,O=C(Oc1ccccc1)c1cccc(C(=O)Oc2ccccc2)c1 [Diphenyl isophthalate] (200 µM),-2.76 ± 5
12,O=C1c2ccccc2C(=O)C1c1ccc2ccccc2n1 [D & C Yellow II] (10 µM),-4.43 ± 3.6
13,"CCCCCCCCCCC=CC1CC(=O)OC1=O (stereo not given) [3-(Dodecenyl)dihydro-2,5-furandione] (200 µM)",16 ± 37
14,CC1COc2ccccc2N1C(=O)C(Cl)Cl (stereo not given) [Benoxacor] (10 µM),13.4 ± 3.8
15,COc1cccc2c1C(=O)c1c(O)c3c(c(O)c1C2=O)C[C@@](O)(C(=O)CO)C[C@@H]3O[C@H]1C[C@H](N)[C@H](O)[C@H](C)O1 [Doxorubicin*] (10 µM),187 ± 27
16,COc1cccc2c1C(=O)c1c(O)c3c(c(O)c1C2=O)C[C@@](O)(C(=O)CO)C[C@@H]3O[C@H]1C[C@H](N)[C@H](O[C@@H]2CCCCO2)[C@H](C)O1 [Pirarubicin*] (10 µM),263 ± 46
17,O=C(NS(=O)(=O)/C=C/c1ccccc1)c1ccc(F)cc1Cl (200 µM),1.54 ± 2.2
18,Nc1ccc(/N=N/c2ccccc2)c(N)n1 [Phenazopyridine hydrochloride] (100 µM),-3.19 ± 0.03
19,Sc1nc2ccccc2s1 [2-Mercaptobenzothiazole] (100 µM),-13.7 ± 14
20,CCOC(=O)CCC(=O)OCC [Diethyl butanedioate] (200 µM),-4.24 ± 4.1

row,SMILES,CD54 surface expression induction
1,c1ccc2[nH]c(-c3cscn3)nc2c1 [Thiabendazole] (100 µM),-2.19 ± 1.1
2,NC(=O)N/N=C/c1ccc([N+](=O)[O-])o1 [Nitrofurazone] (200 µM),15.9 ± 5.6
3,"O=C(O)c1cc(O)c2ccccc2c1O [1,4-dihydroxy-2-naphthoic acid*] (10 µM)",374 ± 47
4,CCCOc1ccc2[nH]c(NC(=O)OC)nc2c1 [Oxibendazole] (100 µM),-37.7 ± 6.7
5,O=C1c2cccc(O)c2C(=O)c2c(O)cc(CO)cc21 [Aloe-emodin] (100 µM),24.6 ± 18
6,CCC(=O)C=Cc1ccc(OC)cc1 [1-(4-Methoxyphenyl)-1-pentene-3-one] (200 µM),-15.2 ± 1.7
7,Cn1sccc1=O [2-Methyl-4-isothiazolin-3-one hydrochloride] (10 µM),-19.5 ± 27
8,CCCCOCCOCCOCCO [2-[2-(2-Butoxyethoxy)ethoxy]ethanol] (115 µM),20.1 ± 15
9,CC1=C(/C=C/C(C)=C/C=C/C(C)=C/C=O)C(C)(C)CCC1 [13-cis-Retinal (Vitamin A aldehyde)] (100 µM),188 ± 9.3
10,O=C(Oc1ccccc1)c1ccccc1O [Phenyl salicylate] (200 µM),-8.79 ± 7.5
11,C=CCOC(Cn1ccnc1)c1ccc(Cl)cc1Cl (stereo not given) [Imazalil sulfate] (100 µM),11.6 ± 11
12,"c1ccc(SCCSc2ccccc2)cc1 [1,2-Bis(phenylthio)ethane] (100 µM)",-6.44 ± 3
13,Nc1cc(-c2ccncc2)c[nH]c1=O [Amrinone] (100 µM),-1.65 ± 0.59
14,"Nc1ccccc1N [1,2-Phenylenediamine*] (200 µM)",161 ± 20
15,CC(C)c1ccc2oc3nc(N)c(C(=O)O)cc3c(=O)c2c1 [Amlexanox] (100 µM),-5.95 ± 2.7
16,CCCCCCCCCCCCN(CCO)CCO [Lauryldiethanolamine] (10 µM),-10.1 ± 4.7
17,"Nc1ccc(Nc2ccccc2)cc1 [N-Phenyl-1,4-benzenediamine] (200 µM)",46.9 ± 11
18,C=CCOC(=O)/C=C\C(=O)OCC=C [Diprop-2-en-1-yl (2Z)-but-2-enedioate] (203 µM),-3.66 ± 5.6
19,CC(C(=O)O)c1ccc(/C=C2\CCCCC2=O)cc1 (stereo not given) [Pelubiprofen] (100 µM),-1.67 ± 0.26
20,O=C1c2cccc(O)c2C(=O)c2c(O)cccc21 [Danthron] (100 µM),16.5 ± 0.49
